Experimental data: PubChem BioAssay AID624170 (National Center for Advancing Translational Sciences (NCATS), 2012)
The campaign covered roughly 410,000 compounds. About 850 (0.21%) were called active. About 2% were inconclusive and are not listed. Only a selection was taken, and actives are over-represented in it overall. Unmarked numbers belong to inactive results. Calls come from the whole dose curve; as a rule, active = well fitted inhibition curve with a large enough effect; inconclusive = small, poorly fitted or top-dose-only effect, or another doubt; inactive = no such curve, though single readings can be large or run the other way.

What follows are compounds tested against Glutaminase kidney isoform, mitochondrial (Homo sapiens) (UniProt O94925) (assay: qHTS for Inhibitors of Glutaminase (GLS)). Conditions: GLS enzymatic activity, qHTS titration; series mostly up to 45.5 µM; activity change, negative = inhibition: at the top concentration.
Description: Glutaminase (GLS) catalyzes the hydrolysis of glutamine into glutamate and ammonia. It plays a critical role in glutaminolysis, which is an important energy source for proliferating cells. It was shown that c-Myc, an oncogenic transcription factor known to regulate microRNAs and to stimulate cell proliferation, increases glutamine metabolism by stimulating the expression of GLS via direct suppression of miR23a and miR23b.
GLS is also thought to play a pathogenic role on HAD using a human HIV-1 infected macrophage system. […] GLS inhibition limits glutamate release and provides neuroprotection against HIV-1 infected macrophages.
The overall goal of this project is to identify small molecule inhibitors of GLS through quantitative high throughput screening (qHTS) of the MLSMR. A validated potent and selective inhibitor can be used as a tool molecule to further study the pharmacology of its target as well as explore its potential therapeutic application in cancer and inflammatory neurological disorders, such as HIV1-associated dementia (HAD) and multiple sclerosis.
NIH Chemical Genomics Center [NCGC]
NIH Molecular Libraries Probe Centers Network [MLPCN]
Assay Submitter (PI): Barbara S. Slusher, Johns Hopkins University
Three 3 uL of hKGA is dispensed into black well 1536-well plates in 45 mM KH2PO4 (pH 8.2), 0.02% Tween-20. Then 23 nL of compounds are added through pin tool transfer. To this, 1 uL of 1mM L-Glutamine and 1 uL of a solution of L-Glutamateoxidase, HRP, Amplex red are added. Plate is centrifuged for 25 sec before an initial fluorescence read is obtained on the ViewLux, after 30 min of RT incubation, the final read is taken on the ViewLux.
% is set by controls: 0 for no effect and ±100 for the full control effect; potency is the fitted concentration of half-maximal effect.

Glutaminase kidney isoform, mitochondrial (Homo sapiens), sequence (O94925 whole entry, looked up, canonical isoform): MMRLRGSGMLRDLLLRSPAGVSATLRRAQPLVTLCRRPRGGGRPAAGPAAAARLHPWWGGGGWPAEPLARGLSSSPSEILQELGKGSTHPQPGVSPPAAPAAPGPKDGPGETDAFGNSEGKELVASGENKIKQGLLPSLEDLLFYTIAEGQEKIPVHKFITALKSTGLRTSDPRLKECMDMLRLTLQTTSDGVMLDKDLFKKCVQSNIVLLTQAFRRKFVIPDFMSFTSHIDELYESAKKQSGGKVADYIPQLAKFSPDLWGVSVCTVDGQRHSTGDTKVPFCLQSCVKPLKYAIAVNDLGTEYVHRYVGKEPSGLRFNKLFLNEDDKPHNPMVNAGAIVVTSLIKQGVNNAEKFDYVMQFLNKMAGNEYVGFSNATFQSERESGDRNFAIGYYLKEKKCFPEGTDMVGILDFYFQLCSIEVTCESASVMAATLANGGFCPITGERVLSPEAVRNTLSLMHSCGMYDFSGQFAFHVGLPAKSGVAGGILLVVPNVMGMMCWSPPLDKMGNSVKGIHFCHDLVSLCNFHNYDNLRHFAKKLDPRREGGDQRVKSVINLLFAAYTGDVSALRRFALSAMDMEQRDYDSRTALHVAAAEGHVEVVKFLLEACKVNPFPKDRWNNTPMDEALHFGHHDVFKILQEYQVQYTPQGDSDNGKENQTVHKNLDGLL

| SMILES | activity change, negative = inhibition | Potency |
| --- | --- | --- |
| Cc1ccccc1C(=O)N(Cc1ccc(N(C)C)cc1)CC1CCCO1 (centres undefined) | 16.2% | – |
| CC1(C)O[C@@H]2C[C@@H]3[C@H]4C[C@@H](F)C5=CC(=O)C=C[C@]5(C)[C@@]4(F)[C@@H](O)C[C@]3(C)[C@]2(C(=O)CO)O1 | -9.75% | – |
| FC(F)(F)C1CCCN(c2nsc3ccccc23)C1 (centres undefined) | – | 7.94 µM (active) |
| CC(=O)NC(=O)c1ccccc1O | -5.45% | – |
| COc1ccc(Cl)cc1S(=O)(=O)Nc1cccc(C(=O)O)c1 | 13.6% | – |
| COc1ccc(CCNC(=O)CCCCn2c(=O)c3ccccc3n(Cc3ccccc3)c2=O)cc1OC | -3.74% | – |
| COc1ccc(/C=N/NC(=O)Cn2cc(C(F)(F)F)ccc2=O)cc1 | 6.71% | – |
| O=C(CCCCn1c(=O)c2ccccc2n(CC(=O)Nc2cccc(C(F)(F)F)c2)c1=O)NCc1ccc2c(c1)OCO2 | 2.14% | – |
| CCOc1cccc(CC(=O)N2CCc3c([nH]c4ccccc34)C2c2ccc(F)cc2)c1OCC (centres undefined) | -4.77% | – |
| O=C(O)/C=C/C(=O)NNc1ccc([N+](=O)[O-])cc1 | – | 11.2 µM (active) |
| CCC(C)[C@@H](N)C(=O)O (some centres undefined) | 4.95% | – |
| COc1ccc(-c2ccc(=O)n(CC(=O)Nc3ccc(Br)cc3F)n2)cc1 | -2.19% | – |
| Cn1c(=O)n(Cc2c(F)cccc2Cl)c(=O)c2c1nc1n2CCN1c1ccc(F)cc1 | 0.648% | – |
| C=Cc1ccc(C(=O)N2CCCC(CCC(=O)N3CCN(c4ccccn4)CC3)C2)cc1 (centres undefined) | – | 17.8 µM (active) |
| C[C@H]1C[C@H]2[C@@H]3CCC4=CC(=O)C=C[C@]4(C)[C@@H]3C(=O)C[C@]2(C)[C@@]1(O)C(=O)CO | 10.2% | – |
| Cc1cccc(C)c1NC(=O)NC1=CCCN1C | -6.33% | – |
| Cc1ccc(CN2CCc3nc(N4CCN(C)CC4)ncc3C2)cc1 | 21.7% | – |
| O=C(O)c1ccc2c(c1)N(Cc1ccc(F)cc1)C(=O)c1ccccc1S2=O (centres undefined) | -6.31% | – |
| COc1cc(OC)cc(C(=O)Nc2cc3nn(-c4ccccc4)nc3cc2Cl)c1 | -7.39% | – |
| CC1(C)[C@H](O[C@H]2O[C@H](C(=O)O)[C@@H](O)[C@H](O)[C@H]2O[C@@H]2O[C@H](C(=O)O)[C@@H](O)[C@H](O)[C@H]2O)CC[C@@]2(C)[C@H]1CC[C@]1(C)[C@H]2C(=O)C=C2[C@H]3C[C@@](C)(C(=O)O)CC[C@]3(C)CC[C@]21C | 14.9% | – |
| CC(C)(O)c1ccccc1CC[C@H](SCC1(CC(=O)O)CC1)c1cccc(/C=C/c2ccc3ccc(Cl)cc3n2)c1 | -5.05% | – |
| O=S(O)CNc1ccc(S(=O)(=O)c2ccc(NCS(=O)O)cc2)cc1 | -9.19% | – |

| SMILES | activity change, negative = inhibition | Potency |
| --- | --- | --- |
| O=C1c2c(O)cccc2[C@@H]([C@@H]2O[C@H](CO)[C@@H](O)[C@H](O)[C@H]2O)c2cc(CO)cc(O)c21 | -1.67% | – |
| Cc1cc(C)c2c(c1)c(C)cc1nnc(SCC(=O)NCc3ccco3)n12 | -0.984% | – |
| COc1ccc(N2CCN(c3cc(C)nc4nncn34)CC2)cc1 | 54.9% | – |
| CCOc1ccc(-n2c(O)c(/C=N/Nc3nnc(C)c(=O)[nH]3)c3ccccc3c2=O)cc1 | – | 10 µM (active) |
| COc1cc([C@H](Cc2ccccc2)NC(C)=O)oc(=O)c1 | – | 17.8 µM (active) |
| Cn1c(=O)c2c(nc(NCCNC(=O)c3ccco3)n2Cc2ccccc2F)n(C)c1=O | -2.17% | – |
| O=C1CSC(=S)N1/N=C/c1ccc(O)c([N+](=O)[O-])c1 | -1.11% | – |
| O=C(Nc1ccc(O)cc1)c1ccccc1O | 18.9% | – |
| COc1ccc(NC(=O)c2sc3nc[nH]c(=O)c3c2C)cc1 | -11% | – |
| Cc1cc(C)c2sc(NC(=O)c3ccc(S(=O)(=O)N4CCCC4)cc3)nc2c1 | 3.27% | – |
| CCCN(CCC)S(=O)(=O)c1ccc(C(=O)Nc2sc3c(c2C(=O)OC)CCN(CC)C3)cc1 | 4.53% | – |
| CCOc1cccc(/C=N/N2C(=O)CSC2=S)c1O | – | 10 µM (active) |
| CCC1CCCCN1C(=O)CSc1nc2c(c(=O)n(C)c(=O)n2C)n1C (centres undefined) | 1.32% | – |
| Cn1c(=O)c2c(nc(NCCc3ccccc3)n2Cc2ccccc2Br)n(C)c1=O | 4.52% | – |
| COc1ccc(C2/C(=C(/O)c3ccccc3)C(=O)C(=O)N2c2ncccn2)cc1OC (centres undefined) | – | 8.91 µM (active) |
| Cc1cccc(C)c1N1CCN(S(=O)(=O)N2CCCCC2)CC1 | -2.26% | – |
| CC1(C)NC(=O)N(CC(=O)Nc2ccc(-c3ccccc3)cc2)C1=O | -0.741% | – |
| Cc1cccc(CCNC(=O)c2ccc3c(c2)nc2n3CCC(C)C2)c1 (centres undefined) | -1.52% | – |
| Cc1ccc(S(=O)(=O)NC(=O)NN2C[C@H]3CCC[C@@H]3C2)cc1 | -7.35% [at 20 µM] | – |
| O=C(Cn1nc(C(=O)O)c2ccccc2c1=O)Nc1ccc(F)cc1 | -9.16% | – |
| CCNCCC(=O)N1c2ccccc2Sc2ccc(NC(=O)OCC)cc21 | – | 11.2 µM (active) |
| O=S(=O)(/C=C/c1ccccc1)N1CCNCC1 | -5.7% | – |
